HEK293 tox = qHTS of GLP-1 Receptor Inverse Agonists: Cytotox Screen | HEK293 cAMP-luciferase reporter cells, luminescence, 24 h | 0.13% of 410,000 active | Potency, µM (titrated, usually from 38.3 µM), actives largely listed as inhibitors;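 also: loss of luciferase light is scored as toxicity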
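Here, cytotoxicity is scored as loss of luminescence. The MLSMR collection was tested on cells seeded in medium containing 10% Nu serum, with a 24 hr compound exposure preceded by 12 hours of culture.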
GLP1R inv ag = qHTS of GLP-1 Receptor Inverse Agonists (Inhibition Mode); Glucagon-like peptide 1 receptor (Homo sapiens), P43220; HEK293 GLP-1R CRE-luciferase, luminescence, 24 h; GLP-1R form is constitutively active; Potency, µM (top dose mostly 38.3 µM), actives largely listed as inhibitors; 1.6% of 410,000 active; AID 624417, 2012; also: nearly all actives have a fitted effect of over 55% in size
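Inverse agonism was detected as reduced cAMP-driven luciferase luminescence after 24 h compound treatment. The cells were HEK293 clones expressing constitutively active human GLP-1R with the reporter. Reporter-only and GPR119 cell lines served as counterscreen controls.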
PTHR1 agonist = qHTS for PTHR1 Agonists: Primary Screen; 0.075% of 410,000 active; Potency, µM (doses to about 115 µM), actives largely listed as activators; HEK293 GP2 PTHR1 cells, GloSensor cAMP luminescence, 1 h; Parathyroid hormone/parathyroid hormone-related peptide receptor (Homo sapiens), Q03431; also: nearly all actives have a fitted effect of over 55% in size
Target sequence (Q03431 whole entry, looked up): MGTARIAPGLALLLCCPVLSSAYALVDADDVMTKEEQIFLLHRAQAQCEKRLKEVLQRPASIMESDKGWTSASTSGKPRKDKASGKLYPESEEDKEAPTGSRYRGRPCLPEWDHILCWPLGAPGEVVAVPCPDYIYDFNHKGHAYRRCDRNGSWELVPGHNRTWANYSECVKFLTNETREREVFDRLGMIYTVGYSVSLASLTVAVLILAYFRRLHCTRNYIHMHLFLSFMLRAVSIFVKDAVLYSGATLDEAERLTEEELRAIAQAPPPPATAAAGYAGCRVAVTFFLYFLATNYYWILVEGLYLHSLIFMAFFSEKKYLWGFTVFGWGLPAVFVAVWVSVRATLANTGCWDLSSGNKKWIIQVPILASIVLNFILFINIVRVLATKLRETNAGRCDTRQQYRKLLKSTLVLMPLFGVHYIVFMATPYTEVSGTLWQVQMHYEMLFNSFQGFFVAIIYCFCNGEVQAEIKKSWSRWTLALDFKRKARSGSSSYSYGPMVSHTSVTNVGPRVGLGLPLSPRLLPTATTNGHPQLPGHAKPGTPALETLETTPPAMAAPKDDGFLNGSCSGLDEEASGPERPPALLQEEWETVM
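HEK-293-derived GP2 cells expressing PTHR1 and a GloSensor cAMP reporter, 3,000/well, plated overnight, given luciferin plus IBMX (each 0.5 mM as added) for 1 h at 37 °C, then compound for 1 h at 37 °C. Luminescence was read after 15 min at room temperature.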
GLP-1R agonist = qHTS of GLP-1 Receptor Agonists; HEK293 GLP-1R CRE-luciferase, luminescence, 4-6 h; cells express a hypersensitive GLP-1R form; Potency, µM (series often up to 45.6 µM), hits mostly activators; 0.007% of 380,000 active; AID 624172, 2012
Large screens that a line does not name were inactive. Only some compounds are listed: those with a hit (about 1.7% of all), similar ones and a draw of the others. Calls follow the shape of the dose curve; as a rule, active = well fitted curve in the direction sought with a large enough effect; inconclusive = small, poorly fitted or top-dose-only effect, or another doubt; inactive = no such curve, though single readings can be large; an effect the other way counts as inactive or inconclusive.

COc1ccc(-n2ccnc(NCc3ccc(C)cc3)c2=O)cc1OC	none (no result: GLP-1R agonist)
COc1ccc(Oc2nc3c(c(=O)n(C)c(=O)n3C)n2Cc2ccccc2Cl)cc1	none (no result: GLP-1R agonist)
O=c1c2sc3ccccc3c2n(Cc2ccc(Cl)cc2)c(=O)n1Cc1ccco1	none
Clc1ccccc1C(c1ccccc1)(c1ccccc1)n1ccnc1	GLP1R inv ag 10µM
COC(=O)[C@@]1(Cc2ccccc2)[C@H]2C(=O)N(C)C(=O)[C@H]2[C@H]2CN=C(SCc3ccc(C)cc3)N21	none
CCOc1ccccc1N(C)C(=O)Cn1cnc2sc(C)c(S(=O)(=O)N3CCC(C)CC3)c2c1=O	none (no result: GLP-1R agonist)
COc1ccc(C2C(O)C(c3c[nH]c4ccccc34)=NN2C(=O)CCl)cc1 (configuration not stated)	HEK293 tox 11.2µM, GLP1R inv ag inconclusive
CC(C)NC(=O)c1ccc(-n2c(-c3ccccc3)cc3c2CCCCC3)cc1	PTHR1 agonist inconclusive (no result: GLP-1R agonist)
Cc1ncc([N+](=O)[O-])n1C[C@H](O)CCl	none (no result: HEK293 tox, GLP1R inv ag, PTHR1 agonist)
CC1Cc2ccccc2N1S(=O)(=O)c1nnc(NC(=O)c2ccccc2Br)s1 (configuration not stated)	GLP1R inv ag 10µM (no result: GLP-1R agonist)
CC(C)Oc1ccc(CN2CCc3nc(Nc4ccc5c(c4)OCCO5)ncc3C2)cc1	GLP1R inv ag inconclusive (no result: GLP-1R agonist)
CCOc1ccccc1C1C(C(=O)N2CCCCC2)=C(C)Nc2nc3ccccc3n21 (configuration not stated)	none
Cc1cccc(C(=O)Nc2ccc(C(=O)Nc3ccc(O)cc3)cc2)c1	HEK293 tox inconclusive, GLP1R inv ag 2.82µM
CCNC(=S)Nc1ccc(N(c2ccccc2)C(C)C)cc1	GLP1R inv ag inconclusive
c1ccc(C2CC(c3cccs3)=NN2c2ccccc2)cc1 (configuration not stated)	GLP1R inv ag 10µM
COc1ccccc1C(=O)Nc1nc2ccc(S(=O)(=O)N3CCCC3)cc2s1	none (no result: GLP-1R agonist)
Cc1ccc(-n2c(Cl)c(Cl)nc(Cl)c2=O)cc1	HEK293 tox 2.8µM, GLP1R inv ag inconclusive
COc1ccc(/C=C(/C(=O)NCc2ccccc2)c2ccccc2)cc1	GLP1R inv ag 25µM
CCOCC(=O)N(CC)Cc1ccccc1	none
O=C(COC(=O)c1ccc(Cl)c(S(=O)(=O)N2CCCCC2)c1)NCCc1ccccc1	none
C[C@H](O)[C@@H]1CN2CCc3c([nH]c4ccc(-c5ccc6c(c5)OCO6)cc34)[C@@H]2C[C@@H]1N(C)C(=O)Nc1cc(Cl)cc(Cl)c1	HEK293 tox inconclusive, GLP1R inv ag 2.82µM
Cc1cccc(C2=NN(c3ccc(Br)cc3)[C@@H](C(=O)N3CCOC3=O)[C@@H]2c2ccc(F)cc2)c1	GLP1R inv ag 8.9µM
CCOC(=O)c1ccc(NC(=O)Cn2c(C)nc3c(sc(=S)n3CC)c2=O)cc1	none
Oc1ccccc1-c1nc2c3ccccc3c3ccccc3c2[nH]1	GLP1R inv ag inconclusive
O=C(NCCCN1CCN(c2cccc(Cl)c2)CC1)Nc1ccccc1C(F)(F)F	GLP1R inv ag inconclusive
Cc1cc(C)cc(NC(=O)C(=S)NCc2ccccc2)c1	GLP1R inv ag 11µM
CCCCN1C(=O)c2[nH]nc(-c3ccccc3O)c2C1c1ccc(OCc2ccccc2)cc1 (configuration not stated)	GLP1R inv ag inconclusive, PTHR1 agonist 21.6µM (no result: GLP-1R agonist)
COc1ccc(N(CC(=O)Nc2ccc(C)cc2C)S(=O)(=O)c2c(C)n[nH]c2C)cc1	GLP1R inv ag inconclusive
Cc1c(C#N)c(NC(=O)CCl)n(Cc2cccs2)c1C	HEK293 tox inconclusive, GLP1R inv ag 5.62µM
OC(COC(c1ccc(Cl)cc1)c1ccc(Cl)cc1)CN1CCc2ccccc2C1 (configuration not stated)	HEK293 tox inconclusive, GLP1R inv ag 5µM
CCOC(=O)c1cc(C)n(CC2CCC(C(=O)Nc3ccc(OCC)cc3)CC2)c1C (configuration not stated)	none (no result: GLP-1R agonist)
CCOc1cc(CNCC(C)C)c(Cl)cc1OCC(=O)Nc1ccccc1	GLP1R inv ag 11.2µM
C=CCNC(=S)N/N=C/c1ccc(C)cc1C	HEK293 tox inconclusive, GLP1R inv ag inconclusive
COCCCN(C(=O)CSCc1c(C)noc1C)c1c(N)n(Cc2ccccc2)c(=O)[nH]c1=O	none
Cc1ccc(NC(=O)CN(C)C(=O)C(Sc2ccccc2)c2ccccc2)cc1 (configuration not stated)	GLP1R inv ag 8.9µM
C=CC[N+]1([C@H]2C[C@H]3[C@@H]4CC[C@H]5C[C@H](O)[C@@H](N6CCOCC6)C[C@]5(C)[C@H]4CC[C@]3(C)[C@H]2OC(C)=O)CCCC1	none (no result: HEK293 tox, GLP1R inv ag, PTHR1 agonist)
CCN1C(=O)/C(=C/c2nc3ccccc3c(=O)n2-c2ccccc2)c2ccccc21	GLP1R inv ag 2µM
CC(=O)Nc1cccc(-c2ccnc3c2CC(C)(C(=O)NCc2ccc(N(C)C)cc2)O3)c1 (configuration not stated)	HEK293 tox inconclusive, GLP1R inv ag inconclusive
Cc1ccc(C(CNC(=O)Nc2ccc(Cl)cc2)N2CCN(C)CC2)cc1 (configuration not stated)	GLP1R inv ag 8.9µM
C/C(=N\NC(=S)NC1CCCCC1)c1c(F)cccc1F	HEK293 tox inconclusive, GLP1R inv ag 3.98µM
Cc1ccc2c(c1)Oc1ccc([N+](=O)[O-])cc1C(=O)N2	none
COc1ccc(C(=O)O/N=C(\N)Cc2ccc(Cl)cc2)cc1OC	HEK293 tox inconclusive, GLP1R inv ag 7.94µM, PTHR1 agonist inconclusive
CC1CCCN(C(=O)COc2ccc(-c3ccccc3)cc2)C1 (configuration not stated)	GLP1R inv ag 11µM
Cc1ccc(N2CCN(C(=O)c3ccccc3Br)CC2)c(C)c1	GLP1R inv ag 10µM
COc1cccc(C(=O)CN2CCN(S(=O)(=O)c3ccc(Cl)cc3)CC2)c1	none (no result: GLP-1R agonist)
O=C(c1ccccc1)N1N=C(c2cccs2)CC1c1ccccc1O (configuration not stated)	GLP1R inv ag 8.9µM
Cc1cc(C)c(NC(=O)Nc2sc3nc4n(c(=O)c3c2C)CCC(C)CC4)c(C)c1 (configuration not stated)	none (no result: GLP-1R agonist)
CCc1ccc(NC(=O)CN2C(=O)CCSc3ccccc32)cc1	none
COc1ccc(S(=O)(=O)N2c3ccc(Cl)cc3[C@](O)(c3ccccc3Cl)[C@@H]2C(=O)N2CCC[C@H]2C(N)=O)cc1OC	none (no result: HEK293 tox, GLP1R inv ag, PTHR1 agonist)
O=[N+]([O-])c1ccc2c(c1)C(N1CCOCC1)/C(=C/COc1ccc3ccccc3c1Br)O2 (configuration not stated)	GLP1R inv ag 2.82µM
CN(C)CCCN(C(=O)CCOc1ccccc1)c1nc2ccc(F)cc2s1	HEK293 tox 10µM, GLP1R inv ag inconclusive
O=C1NCC(c2ccccc2)C1C(=O)N/N=C\c1ccc(-c2ccc(Cl)c(Cl)c2)o1 (configuration not stated)	HEK293 tox inconclusive, GLP1R inv ag 10µM

Assay outcomes (PubChem BioAssay)
